A selection: hits, their analogues and other compounds. The true share with any hit is near 2.1%.
PrP 5UTR inh – inhibition of PrP 5' UTR reporter expression; cell-based PrP 5' UTR mRNA reporter, plate reader; inhibition, % (test concentration not listed); 340,000 compounds, 0.35% hits; AID 488862; in the data active = inhibition above about 52%; note: 0 = median of the neutral control wells
MazEF act – increases E. coli MazEF RNase cleavage of RNA. P0AE70. FAM/BHQ RNA-DNA oligo cleavage fluorescence, 5 h. activation, % at 20 µM. 350,000 compounds, 0.32% hits; in the data active = activation above about 50%
Target sequence (P0AE70 whole entry, looked up): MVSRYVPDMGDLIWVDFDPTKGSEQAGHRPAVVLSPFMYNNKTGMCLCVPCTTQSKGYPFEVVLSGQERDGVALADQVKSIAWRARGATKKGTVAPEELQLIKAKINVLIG
VHR inh abs – inhibitors of human VHR1 phosphatase (DUSP3). P51452. recombinant VHR phosphatase, pNPP absorbance. inhibition, % at 13.3 µM. 290,000 compounds, 0.52% hits; in the data active = inhibition above about 50%
Target sequence (P51452 whole entry, looked up): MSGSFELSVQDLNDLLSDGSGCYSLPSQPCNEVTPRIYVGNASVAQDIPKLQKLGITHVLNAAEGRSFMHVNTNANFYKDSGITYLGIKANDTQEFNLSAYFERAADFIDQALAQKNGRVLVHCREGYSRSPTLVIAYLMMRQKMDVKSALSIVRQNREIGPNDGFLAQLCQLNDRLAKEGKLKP
BJeLR lethal – kills HRASV12-expressing BJeLR cells | BJeLR (HRASV12) viability, CellTiter-Glo ATP luminescence, 48 h | inhibition, % (no concentration beside the values) | 300,000 compounds, 0.17% hits | AID 1554; in the data active = inhibition above about 50%; inconclusive = no clear call, values can overlap the other calls
PfHsp40 yeast – restores yeast growth despite PfHsp40 toxicity. growth rescue, % at 12.5 µM. AID 504582. 340,000 compounds, 0.68% hits. S. cerevisiae expressing PfHsp40, growth rescue, ATP luminescence; in the data active = growth rescue above about 28%, passing the limit was not always enough; inconclusive = no clear call, values can overlap the other calls;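 note: yeast W303a lacking pdr1 and pdr3 grown in galactose medium; growth measured after three days at 30 °C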
PrPC surface inh – reduces human prion protein on the cell surface; P04156; inhibition, % at 13.8 µM; AID 720596; 370,000 compounds, 0.43% hits; cell surface PrPC, TR-FRET read-out; in the data active = inhibition above about 24%; note: 0% = median of the test wells and 100% = reference compound wells
PrP 5UTR single – prion 5' UTR mRNA inhibition, cherry-pick retest. AID 504592. inhibition, % at 2.5 µM. shares compounds with PrP 5UTR inh. 1,100 compounds, 48% hits. cell-based prion protein 5' UTR reporter, plate reader; in the data active = inhibition above about 54%; inconclusive = no clear call, values can overlap the other calls
An asterisk follows results filed as active; ? = inconclusive; . = no result shown.

SMILES	PrP 5UTR inh	MazEF act	VHR inh abs	BJeLR lethal	PfHsp40 yeast	PrPC surface inh	PrP 5UTR single
O=C(COc1ccc(Cl)cc1)NCC(=O)N/N=C/c1cccs1	63*	-1	-13	6	0	-4	-6
O=C1CCC[C@H]2C[C@H](NCc3ccc(Cl)c(C(F)(F)F)c3)CC[C@]23CCCN13	.	.	.	.	.	-2	.
Cc1ccc(S(=O)(=O)CC(=O)Nc2ccc(S(=O)(=O)Nc3ccccn3)cc2)cc1	80*	7	2	-3	0	-3	-20
O=C(Nc1ccc2ccccc2c1)NC1CCCCN(Cc2ccc(Cl)cc2)C1=O (configuration not stated)	.	.	.	.	.	14	.
Cc1cc(Br)ccc1NC(=O)CN(C)C(=O)c1cc(S(=O)(=O)N(C)C)ccc1N1CCCC1	-17	5	14	8	0	-5	.
COc1cc2c(cc1OC)/C(=C/C(=O)c1ccc(C)cc1)NCC2	.	4	15	0	1	1	.
Cc1ccc(S(=O)(=O)NC(CC(C)C)C(=O)Nc2ccncc2)cc1 (configuration not stated)	-17	-4	.	11	2	-8	.
COc1ccc(S(=O)(=O)n2nc(-c3ccc(Cl)cc3)cc2N)cc1OC	56*	-4	23	-2	0	10	1
O=S(=O)(CCN1CCOCC1)c1ccc(Oc2ccc(S(=O)(=O)CCN3CCOCC3)cc2)cc1	-21	1	21	4	-1	-6	.
Cc1cc(C)c(Cn2c(=O)[nH][nH]c2=O)cc1Cn1c(=O)[nH][nH]c1=O	.	12	.	.	.	-6	.
Cn1c(SCc2ccc(Cl)cc2Cl)nc(C(F)(F)F)cc1=O	-18	-17	21	15	0	4	.
COc1ccccc1-c1nnc(SCC(=O)NC2CCCCC2)o1	76*	4	21	-8	2	3	-4
C=CCn1c(C)cc(C(=O)CN2C(=O)c3ccccc3S2(=O)=O)c1C	92*	-3	.	.	-3	.	92*
COc1ccc(S(=O)(=O)N(C)C)cc1NC(=O)c1ccc2c(c1)NC(=O)C(C)S2 (configuration not stated)	12	2	.	.	0	0	.
NC(Cc1ccc(O)cc1)c1cn([C@@H](CCC(=O)O)C(=O)N2CCNCC2)nn1 (some centres not stated)	64*	-1	7	-3	8	1	-2
Cc1ccc(S(=O)(=O)N2c3ccccc3OCC2c2ccccc2)cc1 (configuration not stated)	-14	8	13	1	2	2	.
CCCCCCCN(c1ccccc1)C1C[C@H]2CCCC(=O)N3CC[C@@H](C1)[C@@H]23 (some centres not stated)	.	.	.	.	.	1	.
N#CC1=C(N)OC2=C(CCc3ccccc32)C1c1ccccc1 (configuration not stated)	58*	-8	8	33	7	0	90*
Cc1ccc(N2CCCCn3c2nc2c3c(=O)n(CC(=O)O)c(=O)n2C)cc1	58*	-4	12	-7	0	-2	-5
Cc1ccc(N2C(=O)SC(Cc3ccccc3)C2=O)cc1 (configuration not stated)	-8	6	8	22	3	2	.
CCN(CC)c1nc(Oc2ccc(C(=O)OC)cc2)nc(N2CCOCC2)n1	82*	-1	6	0	2	-1	-26
CCOc1ccccc1NS(=O)(=O)c1c(C)[nH]c(C)c1C(=O)N1CCCCC1	-16	3	5	-6	-1	1	.
COc1cc2cc(C#N)c(SCC(=O)N3CCOCC3)nc2cc1OC	72*	1	18	-7	0	-4	-29
C[C@H]1COc2cc(N3CCC[C@@H]3CO)ccc2S(=O)(=O)N1	.	.	.	.	.	-1	.
COc1ccccc1-c1ccc(SCc2ccc(F)cc2)nn1	-17	-15	-29	-4	6	3	.
SMILES	PrP 5UTR inh	MazEF act	VHR inh abs	BJeLR lethal	PfHsp40 yeast	PrPC surface inh	PrP 5UTR single
COc1ccc(CCNC(=O)c2ccc3c(c2)OCCO3)cc1	-45	-8	20	0	1	4	.
CCn1c(C)cc(C(=O)CN2C(=O)c3ccccc3S2(=O)=O)c1C	67*	2	.	.	0	-4	69*
Cn1c(=O)c2[nH]c(N=Nc3ccc(N)cc3N)nc2n(C)c1=O	71*	9	21	0	1	-3	-5
CCOc1cc(N2CCOCC2)c(OCC)cc1NC(=O)C1=COCCO1	-16	4	.	.	0	2	.
COc1ccc(CC(=O)Nc2nccs2)cc1OC	-10	3	-3	14	0	4	.
CC1(C)C(=O)N(CCN2CCC(C(=O)c3ccc(F)cc3)CC2)c2ccccc21	53*	1	.	.	-2	2	-22
COc1ccc([C@H]2CC(=O)C=C(c3ccc(C)c(F)c3)C2)cc1	-20	-4	.	.	7	3	.
COc1ccc(N=CC2=C(O)c3ccccc3C2=O)c(OC)c1	69*	0	34	4	0	-5	64*
CSc1ccc(CN2CCN(C(=O)c3ccc([N+](=O)[O-])cc3)CC2)cc1	-39	-9	14	15	2	-23	.
Cc1cc(C)c2c(N)c(C(=O)Nc3ncc(C)s3)sc2n1	89*	1	0	.	0	-28	84*
Clc1cccc(OCCCn2ccnc2)c1	7	5	18	-8	-1	7	.
CCOc1ccc(NC(=O)c2cc(S(=O)(=O)N3CCOCC3)cn2C)cc1	51*	8	37	-5	0	10	28
Cc1ccc(C(=O)Nc2ccc3c(c2)OCCO3)c(C)c1	71*	0	23	9	-2	6	?
CN(Cc1ccccc1)C(=O)COC(=O)c1cncc(Br)c1	72*	9	12	.	-1	-2	-14
O=C(COc1ccc(Cl)cc1Cl)NCCCn1ccnc1	-20	-1	14	-4	0	2	.
COC(=O)CNC(=O)C12CC3CC(C1)CC(c1ccc(C)cc1)(C3)C2	78*	13	13	-15	4	2	-26
Cc1cccn2c(=O)c3cc(S(=O)(=O)c4ccc(Br)cc4)c(=N)n(C4CCCCC4)c3nc12	-9	-17	9	-13	-1	3	.
CCOc1ccc(S(=O)(=O)NCCC(=O)NCC(c2ccc(OC)cc2)N2CCOCC2)cc1 (configuration not stated)	.	-5	.	.	.	-5	.
Cc1nc2ncccn2c1-c1csc(Nc2ccc(N(C)C)cc2)n1	60*	3	30	35	0	5	90*
CC1OC(OC2C(O)CC(OC3C(O)CC(OC4CCC5(C)C(CCC6C5CCC5(C)C(C7=CC(=O)OC7)C(O)CC65O)C4)OC3C)OC2C)CC(O)C1O (configuration not stated)	94*	7	.	.	1	2	86*
Cc1nc2ccc(NC(=O)Cc3ccc(Br)cc3)cc2s1	-5	7	26	5	0	10	.
CC(=O)Nc1nc2ccccc2n1CCN(C)C	-29	4	19	4	-1	0	.

Screens from PubChem BioAssay.
